Screen size: about 2,800 compounds; fewer than 10 were called active. About 7% were inconclusive and are not listed. Calls follow the shape of the dose curve; as a rule, active = well fitted inhibition curve with a large enough effect; inconclusive = small, poorly fitted or top-dose-only effect; inactive = no such curve, though single readings can be large or run the other way. A selection follows. A call without a number means that no potency is given here.
biological target: Metallo-beta-lactamase type 2 (Klebsiella pneumoniae) (UniProt C7C422); experiment: qHTS to identify inhibitors of the New Delhi Metallo-beta-lactamase (NDM): Nitrocefin screen against the machine-based learning selections.; details: NDM-1 enzyme, nitrocefin hydrolysis, absorbance 485 nm; series mostly up to 38.4 µM
From the text: Assay Submitter (PI): James Inglese Ph.D., Patricia Dranchak Ph.D., Mahesh Aitha Ph.D. Assay Development and Screening Technology Laboratory (ADST) National Center for Advancing Translational Sciences (NCATS), Rockville, MD National Institute of Health (NIH), Bethesda, Maryland The metallo-beta-lactamases (MBL) are a main antibiotic resistance mechanism evolved by bacteria. There is an urgent clinical need for MBL inhibitors to mitigate this growing threat. To support a machine-based learning study, qHTS has been used to experimentally test inhibitors identified by prediction tools.
PROTOCOL TABLE (as described by Inglese et al., 2007) SEQUENCE No. (e.g., 1, 2, 3, etc.); […] (e.g., enzyme, Incubation, Reagent, etc.); VALUE; DESCRIPTION Primary Screen 1; NDM-1; 4 uL of 3 nM enzyme [2 nM final] in 50 mM HEPES (pH 7.0), 1 uM […], 0.01% Tween20; Use BioRaptr to dispense into two sets of Aurora black, clear bottom high base 1536-well plates 2; Compounds; 23 nL; Use Pin Tool (Wako) to transfer DMSO control and library compounds in DMSO 3; Incubate; >30 min 4a; Reagent; 2 uL of 50 uM nitrocefin [16.7 uM final] to one set of assay plates 4b; Reagent; 2 uL of 150 uM meropenem [50 uM final] to second set of assay plates 5a; Incubate; 15 min 5b; Incubate; 30 min 6a; Detector; Absorbance at 485 nm (bandwidth = 5 nm, 25 flashes/well) on Tecan Infinity 6b; Detector; Absorbance at 300 nm (bandwidth = 5 nm, 25 flashes/well) on Tecan Infinity NOTES (numbers refer to sequence above) 1; Column 1 of each plate received assay buffer without enzyme and columns 2-48 received enzyme for a final assay concentration of 2 nM. 2; Control plate contained DMSO in columns 1, 2, 3, and 4. 3; Compound interaction with enzyme. 4; Nitrocefin and meropenem substrates were prepared in the same assay buffer as step 1 for a final assay concentration of 16.7 uM and 50 uM, respectively, and added to all wells across respective sets of assay plates. 5; Default reader settings were applied for absorbance read at 485 nm (nitrocefin) or 300 nm (meropenem), bandwidth = 5 nm, 25 flashes/well. References: Inglese J, Shamu CE, Guy RK. 2007. Reporting data from high-throughput screening of small-molecule libraries. Nat Chem Biol. doi:10.1038/nchembio0807-438 Yasgar A, Shinn P, Jadhav A, Auld D, Michael S, Zheng W, Austin CP, Inglese J, Simeonov A. 2008. Compound Management for Quantitative High-Throughput Screening. J Lab Autom 13:79 - 89. doi:10.1016/j.jala.2007.12.004
Potency is read from the fitted curve at half-maximal effect.

Metallo-beta-lactamase type 2 (Klebsiella pneumoniae), sequence (C7C422 whole entry, looked up): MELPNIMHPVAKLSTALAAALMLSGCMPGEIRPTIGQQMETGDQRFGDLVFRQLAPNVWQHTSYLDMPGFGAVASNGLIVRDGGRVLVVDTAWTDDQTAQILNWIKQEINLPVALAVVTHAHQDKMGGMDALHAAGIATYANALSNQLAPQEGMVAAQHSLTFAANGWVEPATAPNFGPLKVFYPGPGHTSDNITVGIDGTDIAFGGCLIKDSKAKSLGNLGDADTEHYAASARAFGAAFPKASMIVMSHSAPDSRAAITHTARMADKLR

SMILES | Potency
Cc1cccc(C)c1-c1nc(C(=O)NCCc2ccc(Cl)cc2)n2ccccc12 | inactive
COCCO[C@H]1C(=O)N(C2CCN(C(=O)c3cnccn3)CC2)[C@H]1c1ccncc1 | inactive
Cc1nc(C2CCCCN2C(=O)Cc2ccccc2)n[nH]1 (stereo unspecified) | inactive
CSc1ncccc1C(=O)NC1CCCN(CCCc2ccccc2)C1 (stereo unspecified) | inactive
COc1ccc(OC)c(CNC(=O)Cc2cccn2-c2ccc(C)cc2)c1 | inactive
Cc1ccc2nc(C3CCCN(Cc4ccccc4)C3)[nH]c(=O)c2c1 (stereo unspecified) | inactive
c1ccc(-c2nnc3ccc(NC4CCC4)nn23)nc1 | inactive
O=C(c1cc(-c2ccc(O)cc2)n[nH]1)N1CCCC(CCc2ccc(F)cc2)C1 (stereo unspecified) | inactive
CN(C)C1CCN(c2nc(-c3ccncc3)nc3c2CNC3)C1 (stereo unspecified) | inactive
O=C(Cc1ccccc1C(F)(F)F)N1CCC2(CC1)[C@H](O)C[C@@H]2O | inactive
COc1ccc(CN2CCOc3ccc(C(=O)NCc4ccc(C)cc4)cc3C2)c(OC)c1 | inactive
COc1ccc(OC)c(CNC(=O)CC2CCOCC2)c1 | inactive
Cc1ccc(C(=O)NC2CCN(c3ccc(F)cc3)C2=O)s1 (stereo unspecified) | inactive
CCCN(CC1CCOC1)C(=O)Nc1cccc(F)c1C (stereo unspecified) | inactive
O=C(Nc1ccc([C@H]2OCC(=O)N(C3CCOCC3)[C@@H]2CO)cc1)c1cnccn1 | inactive
Cc1ccc2c(C)c(C(=O)N3CC(OCc4ccccc4F)C3)oc2c1 | inactive
O=C(C[C@@H]1CCNC[C@@H]1Cc1cc(CC2CCCCC2)on1)NC1CC1 | inactive
CC(C)(C)c1nnc([C@H]2CCN(Cc3ccco3)C2)o1 | inactive
CC(C)NC(=O)C[C@@H]1C[C@H]2O[C@H](CNCc3ccccc3Cl)[C@@H](O)[C@H]2O1 | inactive
Cc1ccc(NC(=O)N[C@@H]2C=C(C(=O)N[C@H](CC(C)C)C(N)=O)C[C@@H](O)[C@@H]2O)cc1 | inactive
COc1cccc(Nc2cc3c(cn2)CN(Cc2cccnc2)CCN3)c1 | inactive

SMILES | Potency
CN1CCOc2c(C(=O)NCc3cccnc3)cc(-c3ccccc3O)cc21 | inactive
COCCCNC(=O)N1CC(c2nc(CCOCC3CCOCC3)no2)C1 | inactive
N[C@@H](Cc1cnc[nH]1)C(=O)NCc1cccnc1Oc1ccc(F)cc1F | inactive
c1csc(CN2Cc3[nH]cnc3C[C@H]2c2nc(-c3ccc4c(c3)OCO4)no2)c1 | inactive
Cc1cc(C(=O)N[C@@H]2CCC[C@@H](C(=O)N3CCN(C)CC3)CC(=O)N(C)C2)no1 | inactive
O=C(Cc1c[nH]c2ncc(-c3ccc(Cl)cc3)cc12)NCc1cccnc1 | inactive
Cc1noc(C)c1S(=O)(=O)N1C[C@@H](C(N)=O)[C@H](C2CCN(C)CC2)C1 | inactive
CS(=O)(=O)N1CC(C(=O)Nc2ccc(N3CCOCC3)cc2)C2(CCCCC2)C1 (stereo unspecified) | inactive
O=C(C1CC1)N1CCC2(CC1)CCN(CCc1ccccc1)c1ccccc1O2 | inactive
CC[C@H]1CN(C(=O)Nc2cccc(C(F)(F)F)c2)CC[C@H]1CC(=O)NC1CC1 | inactive
Nc1ccc(-c2ccc(OCCn3ccnc3)cc2)cn1 | inactive
COCCN1CCCC2(CCN(C(=O)c3ccccc3)C2)C1 (stereo unspecified) | inactive
CCCc1cc(C(=O)N[C@@H]2COCC[C@H]2Oc2ccc(C(=O)O)cc2)n[nH]1 | inactive
O=C1Cc2c(-c3cccc(O)c3)n[nH]c2CN1CC1CC1 | inactive
N[C@@H]1CCN(Cc2ccccc2OCc2ccc(Cl)cc2)C[C@H]1O | inactive
O=C(Nc1ccccc1)O[C@@H]1CO[C@H]2[C@@H]1OC[C@@H]2NC(=O)c1ccc(C(F)(F)F)cc1 | inactive
COc1ccc(C(=O)N2CC[C@@H](CC(=O)O)[C@@H](CCN3CCN(c4ccccn4)CC3)C2)cc1 | inactive
Cc1ccc(CN2CC[C@@H](CO)N(C)c3cccnc3C2)s1 | inactive
O=C(c1ccc(N2CC3CC(C2)[C@H]2CCCC(=O)N2C3)nc1)N1CCN(c2cccc(Cl)c2)CC1 (stereo partly specified) | inactive
CN1C[C@H](C(=O)NCc2ccccc2)C[C@H]1c1cccc(C(F)(F)F)c1 | inactive
Cc1[nH]c2ccc(C(=O)N3CC[C@@](C)(O)[C@@H](O)C3)cc2c1C | inactive

SMILES | Potency
COc1ccc(CC(=O)N2CC(CO)C3(CCNCC3)C2)cc1 (stereo unspecified) | inactive
NCCc1cccc(CN2CCCC(COc3ccccc3F)C2)c1 (stereo unspecified) | inactive
O=c1[nH]nc(CNCC2(O)CCCNC2)c2ccccc12 (stereo unspecified) | inactive
Fc1ccc2nc([C@H]3CCN(C4CCC4)C3)[nH]c2c1 | inactive
OC(c1ccccc1)c1nc(Nc2ccc(C(F)(F)F)cc2)n[nH]1 (stereo unspecified) | inactive
COc1nc2c(cc1CNC(=O)C1CCOC1)C(=O)N(CCc1ccccn1)C2 (stereo unspecified) | inactive
Nc1n[nH]c(CNc2cc(-c3ccc(F)cc3)nc3ccnn23)n1 | inactive
Cc1oc(C(O)c2cccc(O)c2)nc1C(=O)Nc1ccc2[nH]c(=O)oc2c1 (stereo unspecified) | inactive
COCCOc1ncccc1-c1noc([C@@H]2CCCN2CC(C)(C)C)n1 | inactive
N#Cc1cccc(CN2CCOC[C@H]2c2ncc(-c3ccc(C(F)(F)F)cc3)[nH]2)c1 | inactive
O=C(O)[C@]12CCCN[C@@H]1CCN(Cc1ccc(-c3ccccn3)cc1)C2 | inactive
CC(C)C[C@@H]1N[C@H](C(=O)NCc2cccs2)Cc2c[nH]c3cccc1c23 | inactive
O=C(c1ccc2ncccc2c1)N1CCC2(CC1)Nc1ccccc1NC2=O | inactive
OC(c1cccc(C(F)(F)F)c1)c1nc(Nc2ccc(F)cc2)n[nH]1 (stereo unspecified) | inactive
O=C(Cn1ccn2nc3c(c2c1=O)CCCC3)NCc1ccc2c(c1)OCO2 | inactive
COC(=O)[C@H]1CN(C(=O)c2cccnc2)CCN1C(=O)C1CCCCC1 | inactive
CC(C)Cc1cc(C(=O)N2C[C@H](C3CC3)[C@@H](N)C2)n(C)n1 | inactive
CN1CC2(CCN(C(=O)c3ccccc3-c3nn[nH]n3)CC2)CC1C(=O)O (stereo unspecified) | 6.69 µM (active)
CN(Cc1cc(-c2cccs2)n[nH]1)C(=O)c1cn(CCN)nn1 | inactive
